Assays:
Details in all cases: concentration: 1 μM, replicates: in singlicate; n = 1
PIK3CG = test system: PIK3CG
PIK4CB = test system: T1, PIK4CB
T1 construct: gene PI4KB

PIKFYVE = test system: PIKFYVE
PIM1 = test system: PIM1
PIM2 = test system: PIM2
PIM3 = test system: PIM3
PIP5K1A = test system: PIP5K1A
PIP5K1C = test system: PIP5K1C
PIP5K2B = test system: PIP5K2B
PIP5K2C = test system: T2, PIP5K2C
T2 construct: gene PIP4K2C

PKAC-alpha = test system: T3, PKAC-alpha
T3 construct: gene PRKACA

PKAC-beta = test system: T4, PKAC-beta
T4 construct: gene PRKACB

PKMYT1 = test system: PKMYT1
PKN1 = test system: PKN1
PKN2 = test system: PKN2
PLK1 = test system: PLK1
PLK2 = test system: PLK2
PLK3 = test system: PLK3
PLK4 = test system: PLK4
PRKCD = test system: PRKCD
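Further: KINOMEscan kinase panel screen.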

Row | SMILES | %Inh (PIK3CG) [%] | %Inh (PIK4CB) [%] | %Inh (PIKFYVE) [%] | %Inh (PIM1) [%] | %Inh (PIM2) [%] | %Inh (PIM3) [%] | %Inh (PIP5K1A) [%] | %Inh (PIP5K1C) [%] | %Inh (PIP5K2B) [%] | %Inh (PIP5K2C) [%] | %Inh (PKAC-alpha) [%] | %Inh (PKAC-beta) [%] | %Inh (PKMYT1) [%] | %Inh (PKN1) [%] | %Inh (PKN2) [%] | %Inh (PLK1) [%] | %Inh (PLK2) [%] | %Inh (PLK3) [%] | %Inh (PLK4) [%] | %Inh (PRKCD) [%]
1 | CN1C(=O)C(Nc2cc(Cl)c(O)c(Cl)c2)=C(c2ccc(Cl)cc2)C1=O [SB-404321] | 10 | 36 | 24 | 0 | 0 | 0 | 0 | 27 | 0 | 30 | 0 | 0 | 0 | 0 | 0 | 0 | 0 | 0 | 0 | 0
2 | COC(=O)c1c(-c2ccccc2)c2cc(Br)ccc2c(=O)n1Cc1ccc(NC(=O)CCC(=O)O)cc1 | 7 | 0 | 5 | 4 | 24 | 3 | 4 | 0 | 35 | 0 | 33 | 0 | 10 | 0 | 0 | 0 | 14 | 5 | 15 | 0
3 | O=C1NC(=O)C(c2ccccc2)=C1Nc1cccc(O)c1 [SB-390534] | 5 | 22 | 0 | 0 | 0 | 0 | 5 | 0 | 13 | 0 | 0 | 5 | 0 | 0 | 21 | 0 | 20 | 27 | 11 | 5
4 | CCc1ccc(-c2ccc3c(c2)-c2nn(C)cc2S(=O)(=O)N3C)cc1 | 0 | 0 | 16 | 0 | 12 | 0 | 0 | 35 | 0 | 9 | 0 | 0 | 0 | 0 | 0 | 8 | 0 | 56 | 0 | 14
5 | O=C(NCCNc1ccnc(Nc2ccc(F)cc2)n1)Nc1ccc2c(c1)OCO2 [GSK1379882] | 10 | 17 | 8 | 21 | 0 | 11 | 7 | 66 | 0 | 24 | 0 | 0 | 0 | 23 | 0 | 4 | 0 | 0 | 4 | 0
6 | Cc1nn2c(=O)cc(N3CCOCC3)nc2n1Cc1cccc(Cl)c1Cl [GSK2342769] | 69 | 0 | 62 | 0 | 0 | 0 | 0 | 12 | 5 | 1 | 7 | 7 | 1 | 36 | 0 | 5 | 0 | 0 | 0 | 0
7 | Cc1ccc(-c2ccc3c(ccc4sc5c(c43)NC[C@@H](C)N=C5N(C)C)n2)cn1 | 0 | 0 | 42 | 0 | 0 | 0 | 0 | 0 | 0 | 0 | 0 | 0 | 0 | 0 | 0 | 0 | 0 | 0 | 0 | 0
8 | CCC(=O)c1c(-c2ccccc2)c2cc(Cl)ccc2c(=O)n1Cc1cc(S(C)(=O)=O)n(CC(F)F)n1 | 0 | 0 | 0 | 0 | 0 | 0 | 2 | 9 | 0 | 0 | 0 | 0 | 0 | 0 | 0 | 0 | 24 | 13 | 0 | 9
9 | O=C(Nc1ccc2c(c1)OCO2)NC1CCN(c2ccnc(NCc3ccc(F)cc3)n2)CC1 [GSK1379859] | 0 | 2 | 0 | 8 | 0 | 0 | 0 | 19 | 2 | 0 | 12 | 0 | 0 | 0 | 0 | 0 | 0 | 0 | 9 | 7
10 | CCS(=O)c1ccc(-c2coc3ccc(-c4nnc(C)o4)cc23)cc1 (centres unmarked) | 0 | 19 | 3 | 6 | 27 | 11 | 0 | 13 | 0 | 93 | 0 | 18 | 0 | 0 | 16 | 0 | 0 | 14 | 5 | 4
11 | Cl.c1ccc(Cn2cnc3cc(Nc4ncnc5ccccc45)ccc32)cc1 [GW272142] | 0 | 0 | 6 | 0 | 0 | 0 | 0 | 38 | 0 | 17 | 0 | 0 | 0 | 0 | 0 | 0 | 0 | 0 | 0 | 0
12 | Nc1n[nH]c2nnc(-c3ccccc3)c(-c3ccccc3)c12 [GW554060] | 0 | 0 | 12 | 0 | 0 | 0 | 11 | 47 | 14 | 14 | 0 | 16 | 0 | 20 | 3 | 8 | 0 | 0 | 0 | 3
13 | Fc1cccc(CSc2nnc(-c3ccc4c(c3)CCO4)o2)c1 | 10 | 2 | 7 | 13 | 18 | 9 | 13 | 5 | 34 | 0 | 29 | 0 | 24 | 0 | 0 | 0 | 6 | 11 | 21 | 7
14 | COc1cc2nccc(Nc3cccc(Oc4ccccc4)c3)c2cc1OC.Cl [GW284543] | 0 | 0 | 29 | 0 | 0 | 0 | 0 | 48 | 18 | 8 | 0 | 10 | 0 | 0 | 0 | 0 | 0 | 0 | 0 | 5
15 | COc1cc2nccc(Nc3ccc(OCc4ccc(NC(C)=O)cc4)cc3)c2cc1OC.Cl [GW440135] | 7 | 4 | 0 | 8 | 0 | 0 | 15 | 32 | 22 | 25 | 0 | 0 | 0 | 44 | 0 | 12 | 0 | 0 | 0 | 11
16 | Nc1n[nH]c2ncc(-c3ccccc3)cc12 [SB-517081] | 0 | 0 | 0 | 12 | 0 | 0 | 0 | 38 | 9 | 23 | 0 | 0 | 2 | 0 | 0 | 0 | 11 | 0 | 15 | 0

Row | SMILES | %Inh (PIK3CG) [%] | %Inh (PIK4CB) [%] | %Inh (PIKFYVE) [%] | %Inh (PIM1) [%] | %Inh (PIM2) [%] | %Inh (PIM3) [%] | %Inh (PIP5K1A) [%] | %Inh (PIP5K1C) [%] | %Inh (PIP5K2B) [%] | %Inh (PIP5K2C) [%] | %Inh (PKAC-alpha) [%] | %Inh (PKAC-beta) [%] | %Inh (PKMYT1) [%] | %Inh (PKN1) [%] | %Inh (PKN2) [%] | %Inh (PLK1) [%] | %Inh (PLK2) [%] | %Inh (PLK3) [%] | %Inh (PLK4) [%] | %Inh (PRKCD) [%]
17 | Cc1c(Cn2c(C)nn3c(=O)cc(N4CCO[C@H](C)C4)nc23)cccc1C(F)(F)F [GSK2373690] | 21 | 0 | 0 | 0 | 0 | 0 | 0 | 13 | 12 | 9 | 0 | 11 | 11 | 0 | 0 | 0 | 0 | 0 | 0 | 0
18 | Cc1cccc(-c2cc(-c3c[nH]nc3-c3ccccn3)ccn2)c1 [GW679395] | 0 | 0 | 0 | 20 | 0 | 0 | 35 | 54 | 0 | 39 | 0 | 0 | 1 | 0 | 0 | 0 | 0 | 0 | 0 | 0
19 | CCn1c(-c2nonc2N)nc2ccccc21 [SB-693162/GW549034] | 0 | 29 | 0 | 0 | 0 | 8 | 23 | 8 | 0 | 0 | 0 | 0 | 0 | 0 | 0 | 62 | 21 | 34 | 30 | 0
20 | COC(=O)c1c(-c2ccccc2)c2cc(C)ccc2c(=O)n1Cc1ccccc1 | 0 | 0 | 0 | 2 | 0 | 0 | 13 | 20 | 5 | 1 | 0 | 0 | 13 | 0 | 0 | 0 | 0 | 0 | 0 | 3
21 | COc1ccc(-c2coc3ccc(-c4nnc(SCc5cccc(C#N)c5)o4)cc23)cc1 | 0 | 29 | 0 | 12 | 20 | 17 | 0 | 0 | 4 | 9 | 11 | 0 | 0 | 32 | 0 | 0 | 11 | 12 | 18 | 12
22 | COc1ccc(CNC(=O)NC2CCN(c3ccnc(Nc4ccc(F)cc4)n3)C2)cc1 (centres unmarked) [GSK1379706] | 7 | 17 | 0 | 12 | 0 | 0 | 44 | 63 | 20 | 54 | 0 | 0 | 10 | 14 | 0 | 10 | 0 | 0 | 19 | 0
23 | Nc1ncnc2c1ncn2-c1cccc2ccccc12 [SKF-97184] | 3 | 0 | 40 | 0 | 32 | 0 | 0 | 11 | 0 | 0 | 10 | 0 | 0 | 0 | 0 | 28 | 18 | 9 | 0 | 16
24 | CCn1c(-c2ccoc2)nc2cnccc21 [SB-733887] | 0 | 20 | 3 | 0 | 0 | 36 | 11 | 0 | 0 | 32 | 0 | 0 | 0 | 7 | 0 | 5 | 0 | 0 | 15 | 0
25 | O=C(NCc1cccs1)c1cc(C(=O)c2c(Cl)cccc2Cl)c[nH]1 [GW823670] | 0 | 0 | 0 | 5 | 0 | 0 | 34 | 0 | 4 | 0 | 6 | 3 | 0 | 0 | 0 | 0 | 0 | 0 | 0 | 0
26 | COc1ccc(-n2cnc3c(N)ncnc32)cc1 [SKF-97236] | 51 | 23 | 0 | 19 | 0 | 0 | 0 | 33 | 6 | 6 | 0 | 19 | 17 | 46 | 0 | 18 | 3 | 2 | 1 | 9
27 | Nc1ncnc2c1ncn2-c1ccc(Cl)cc1 [AH2635] | 47 | 0 | 0 | 0 | 0 | 0 | 17 | 57 | 10 | 23 | 0 | 0 | 0 | 0 | 0 | 0 | 0 | 0 | 0 | 3
28 | Cc1nnc(-c2ccc3ncn(-c4ccc(S(C)=O)cc4)c3c2)o1 (centres unmarked) | 0 | 0 | 19 | 4 | 1 | 11 | 0 | 18 | 5 | 55 | 12 | 0 | 0 | 0 | 0 | 0 | 0 | 9 | 14 | 0
29 | COc1cc2ncn(-c3cc(OCc4ccc(S(C)(=O)=O)cc4)c(C(N)=O)s3)c2cc1OC [GW869979] | 26 | 18 | 14 | 0 | 0 | 0 | 0 | 39 | 16 | 0 | 0 | 0 | 0 | 8 | 0 | 98.3 | 98.9 | 92.3 | 3 | 0
30 | O=C(Nc1n[nH]c2cc(-c3ccccc3F)ccc12)C1CC1 [SB-733371] | 6 | 0 | 10 | 0 | 0 | 0 | 32 | 0 | 24 | 0 | 0 | 20 | 0 | 0 | 14 | 0 | 0 | 3 | 9 | 0
31 | Cc1nnc(-c2ccc(C)c(-c3ccc(C(=O)O)cc3)c2)o1 [GW608005] | 0 | 0 | 0 | 18 | 0 | 0 | 0 | 6 | 0 | 0 | 0 | 0 | 0 | 28 | 0 | 0 | 0 | 0 | 0 | 0

Reference: PMC5540273 (PLoS ONE, 2017)
